Laboratory results as given in PubChem BioAssay.
Calls of active or inactive are those of the source. Rule as the data show it, unless noted: active = inhibition above about 80%; inactive = the rest.

What was measured:
[1] = target: NAD(+) hydrolase SARM1 (Homo sapiens) (UniProt Q6SZW1); experiment: blocking NAD cleavage by SARM1 SAM-TIR – cell lysate, NAD-Glo luminescence (AID 1508614;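 active = compound whose remaining NAD level is above about 45 nM, limit read from the data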;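 also: higher remaining NAD means stronger inhibition of SARM1 NADase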); settings: SAM-TIR HEK293T lysate NADase, at 1 µM, stronger effect = higher value
NAD(+) hydrolase SARM1 (Homo sapiens), sequence (Q6SZW1 whole entry, looked up, the tested form may be a part): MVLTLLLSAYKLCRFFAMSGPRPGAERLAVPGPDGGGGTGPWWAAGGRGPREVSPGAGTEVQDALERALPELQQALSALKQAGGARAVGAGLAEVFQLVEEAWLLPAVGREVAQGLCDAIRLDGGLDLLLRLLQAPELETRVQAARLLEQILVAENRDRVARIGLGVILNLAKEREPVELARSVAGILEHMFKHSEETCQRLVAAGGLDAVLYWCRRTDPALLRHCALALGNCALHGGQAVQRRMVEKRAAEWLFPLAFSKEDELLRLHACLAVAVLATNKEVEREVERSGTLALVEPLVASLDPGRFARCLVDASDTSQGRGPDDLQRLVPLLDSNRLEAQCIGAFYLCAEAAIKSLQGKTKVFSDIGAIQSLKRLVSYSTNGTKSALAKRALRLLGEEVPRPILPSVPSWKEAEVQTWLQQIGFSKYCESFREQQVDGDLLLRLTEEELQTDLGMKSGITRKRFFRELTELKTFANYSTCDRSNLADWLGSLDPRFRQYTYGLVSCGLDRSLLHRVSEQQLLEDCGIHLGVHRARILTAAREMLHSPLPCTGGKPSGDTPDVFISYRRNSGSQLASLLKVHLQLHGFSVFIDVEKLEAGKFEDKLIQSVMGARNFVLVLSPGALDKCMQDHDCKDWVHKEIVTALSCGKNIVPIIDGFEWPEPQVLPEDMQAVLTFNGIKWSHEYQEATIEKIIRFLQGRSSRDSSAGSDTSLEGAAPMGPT

[2] = target: Mitogen-activated protein kinase 7 (Homo sapiens) (UniProt Q13164); experiment: Gal4-ERK5 driven luciferase induction – cell-based, HTS, primary screen (AID 1508626;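 active = luciferase signal above three times the same-plate solvent-only control wells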;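 also: luciferase driven by Gal4-ERK5 fusion binding five Gal4 sites before minimal TATA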); settings: HeLa Gal4-ERK5 transactivation, 18 h, at 5 µM, stronger effect = higher value
Mitogen-activated protein kinase 7 (Homo sapiens), sequence (Q13164 whole entry, looked up, the tested form may be a part): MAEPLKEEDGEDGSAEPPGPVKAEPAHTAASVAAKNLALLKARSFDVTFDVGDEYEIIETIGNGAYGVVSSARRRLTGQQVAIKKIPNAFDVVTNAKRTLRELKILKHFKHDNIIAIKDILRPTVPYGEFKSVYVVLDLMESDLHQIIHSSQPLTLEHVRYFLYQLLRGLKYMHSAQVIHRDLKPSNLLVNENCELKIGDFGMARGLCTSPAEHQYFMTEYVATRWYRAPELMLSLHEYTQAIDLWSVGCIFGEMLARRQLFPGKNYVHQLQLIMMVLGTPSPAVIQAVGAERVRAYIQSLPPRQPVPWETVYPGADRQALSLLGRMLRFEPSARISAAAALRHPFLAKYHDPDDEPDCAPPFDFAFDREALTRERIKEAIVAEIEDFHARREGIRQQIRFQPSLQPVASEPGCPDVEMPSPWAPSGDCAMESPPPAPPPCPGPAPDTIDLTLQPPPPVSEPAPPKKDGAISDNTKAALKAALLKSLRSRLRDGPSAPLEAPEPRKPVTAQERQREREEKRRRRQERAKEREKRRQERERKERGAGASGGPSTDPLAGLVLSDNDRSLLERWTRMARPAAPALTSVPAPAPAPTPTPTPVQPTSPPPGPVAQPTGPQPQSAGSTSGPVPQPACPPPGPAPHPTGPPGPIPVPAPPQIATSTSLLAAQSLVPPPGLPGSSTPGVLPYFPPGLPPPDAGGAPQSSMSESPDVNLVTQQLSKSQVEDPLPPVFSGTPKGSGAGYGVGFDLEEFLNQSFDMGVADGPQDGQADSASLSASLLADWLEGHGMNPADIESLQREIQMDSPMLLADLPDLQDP

[3] = galactose survival enhancers in mitochondrial complex I cybrids – cell-based, galactose medium, ATP luminescence, primary screen (AID 1645843;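 active = z-score of at least 1.8 in each of two replicates, scored against plate mean and spread of sample wells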;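 also: positive z means more ATP and so rescue of galactose-driven cybrid death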); settings: complex I mutant cybrid cells, 72 h, stronger effect = higher value
[4] = growth inhibition, single agent or in combination, cell-based, chromothripsis tumors, cisplatin or BGB combos (AID 1671449); settings: LFS_MB_P medulloblastoma cells;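 also: cells exposed for 96 hours; 0% = vehicle DMSO and 100% = killing by high DMSO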
[5] = growth inhibition, single agent and combos, cell-based, chromothripsis tumors, cisplatin or BGB combos (AID 1671450); settings: HDN33 neuroblastoma cells, stronger effect = higher value;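 also: cells exposed to compound for four days; 0% = vehicle DMSO and 100% = cell killing by high DMSO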
[6] = growth inhibition, single agents and combos, ICB984, cell-based, cisplatin or BGB combos, synergistic combos for chromothripsis tumors (AID 1671451; call rule not given here;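 also: cells exposed for 96 hours before readout; 0% = vehicle DMSO and 100% = killing by high DMSO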); settings: ICB984 medulloblastoma cells, drug combinations, stronger effect = higher value
[7] = growth inhibition, single agents and combos, LFS_MB_1R, cell-based, cisplatin or BGB combos, synergistic combos for chromothripsis tumors (AID 1671452); settings: LFS_MB_1R medulloblastoma cells, stronger effect = higher value;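 also: cells exposed for 96 hours before readout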
[8] = growth inhibition, single agents and combos, HTB85, cell-based, BGB or cisplatin IC20 combos, synergistic combos for chromothripsis tumors (AID 1671453); settings: HTB85 osteosarcoma cells, drug combinations, stronger effect = higher value;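 also: cells exposed for 96 hours before readout; 0% = vehicle DMSO and 100% = high DMSO killing control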
[9] = growth inhibition, single agents and combos, CRL2098, cell-based, BGB or cisplatin IC20 combos, synergistic combos for chromothripsis tumors (AID 1671454); settings: CRL2098 osteosarcoma cells, drug combinations, stronger effect = higher value;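 also: cells exposed for 96 h before readout; 0% = vehicle DMSO and 100% = killing by high DMSO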
[10] = growth inhibition, single agents and combos, HD-MB03, cell-based, BGB or cisplatin IC20 combos, synergistic combos for chromothripsis tumors (AID 1671455; in the data active = inhibition above about 83%;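 also: 0% = vehicle DMSO and 100% = high DMSO as cytotoxic control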); settings: HD-MB03 medulloblastoma cells, stronger effect = higher value
[11] = growth inhibition, single agents and combos, UWB1.289, cell-based, BGB or cisplatin combos, synergistic combos for chromothripsis tumors (AID 1671456); settings: UWB1.289 ovarian carcinoma cells, stronger effect = higher value;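 also: cells exposed to compound for four days; 0% = vehicle DMSO and 100% = killing by high DMSO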
[12] = growth inhibition, single agents and combos, LFS_MB_2R, cell-based, cisplatin combos, synergistic combos for chromothripsis tumors (AID 1671457); settings: LFS_MB_2R medulloblastoma cells, stronger effect = higher value;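 also: cells exposed to compound for four days before readout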
[13] = growth inhibition, MDA-MB-436, cell-based, BGB or cisplatin combos, synergistic combos for chromothripsis tumors (AID 1671458; call rule not given here;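 also: cells exposed for 96 hours; 0% = vehicle DMSO and 100% = killing by high DMSO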); settings: MDA-MB-436 breast carcinoma growth inhibition, drug combinations, stronger effect = higher value
[14] = UWB1.289_BRCA1 ovarian cancer growth, cell-based, BGB or cisplatin combinations (AID 1671459); settings: UWB1.289 BRCA1 ovarian carcinoma, drug combinations, stronger effect = higher value
[15] = drug combination toxicity in non-malignant astrocytes – cell-based, BGB or cisplatin IC20 combos, cytotoxicity control for chromothriptic childhood tumor combination screen (AID 1671460); settings: Human astrocytes, viability inhibition, drug combinations, at 0.5 µM, stronger effect = higher value;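 also: cells exposed to compounds for 96 hours before viability readout; 0% = vehicle and 100% = killing control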
[16] = BT084 cell growth, single and combined drugs, ICGC_MB145, cisplatin and BGB IC40 combos (AID 1671461); settings: BT084 medulloblastoma cells, drug combinations, stronger effect = higher value;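 also: cells exposed to drugs for 96 hours; 0% = vehicle DMSO and 100% = high DMSO full killing control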
[17] = RCMB18 cell growth, single agent and combined, cisplatin and BGB IC40 combos (AID 1671462); settings: RCMB18 medulloblastoma cells, stronger effect = higher value;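 also: cells exposed to compound for four days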
[18] = CRL1545 cell growth, single agent and combined, cisplatin and BGB IC20 combos (AID 1671464); settings: CRL1545 osteosarcoma cells, stronger effect = higher value;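 also: cells exposed to compound for 96 hours before readout; 0% = vehicle DMSO and 100% = high DMSO killing control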
[19] = measured here: combination with BGB IC40, at 0.05 µM
[20] = measured here: with BGB IC20 combination, at 0.5 µM
[21] = measured here: with cisplatin IC20 combination, at 0.5 µM
[22] = measured here: combination with cisplatin, at 0.5 µM
[23] = measured here: combination with cisplatin, at 5 µM

Which remaining NAD [1] does the source give for `NC(=O)NO` here?
Its remaining NAD is 10 nM (inactive).

What about the luciferase signal [2] of the same molecule?
Its luciferase signal is 44 AU (inactive).

What about the z-score [3] of the same molecule?
Its z-score is 0.03 (inactive).

What about the inhibition ([4]; at 0.5 µM, stronger effect = higher value) of the same molecule?
Its inhibition is -32.5% (inactive).

What about the inhibition ([4]; measured here: combination with BGB IC20, at 0.005 µM) of the same molecule?
The inhibition was -13.7%.

What about the inhibition ([4]; measured here: combination with BGB IC40, at 0.005 µM) of the same molecule?
The inhibition was 33.3%.

And the inhibition [4, 19]?
The inhibition was -4.05%.

What about the inhibition ([4]; measured here: combination with cisplatin, at 0.5 µM, stronger effect = higher value) of the same molecule?
The inhibition was -74.7%.

And the inhibition ([4]; measured here: combination with cisplatin, at 5 µM, stronger effect = higher value)?
The inhibition was 7.33%.

What about the inhibition ([5]; BGB combo, at 5 µM) of the same molecule?
The inhibition was 4.14%.

And the inhibition ([5]; at 0.5 µM)?
Its inhibition is -0.11% (inactive).

And the inhibition ([5]; cisplatin combo, at 5 µM)?
Its inhibition is 7.9%.

What about the inhibition [5, 20] of the same molecule?
The inhibition was 1.89%.

And the inhibition [5, 21]?
The inhibition was -0.484%.

And the inhibition ([5]; single agent, at 5 µM)?
The inhibition was 3.76%.

What about the inhibition ([6]; BGB IC20 combo, at 0.005 µM) of the same molecule?
The inhibition was -9.77%.

And the inhibition ([6]; BGB IC40 combo, at 0.005 µM)?
Its inhibition is -3.4%.

What about the inhibition ([6]; BGB IC40 combo, at 0.05 µM) of the same molecule?
Its inhibition is -15.1%.

What about the inhibition ([6]; at 0.5 µM) of the same molecule?
The inhibition was -0.36% (inactive).

What about the inhibition ([6]; cisplatin combo, at 0.05 µM) of the same molecule?
Its inhibition is -15.1%.

And the inhibition ([6]; cisplatin combo, at 0.5 µM)?
The inhibition was -15.2%.

What about the inhibition ([6]; cisplatin combo, at 5 µM) of the same molecule?
The inhibition was -5.34%.

What about the inhibition ([6]; measured here: 5 uM single agent, at 5 µM) of the same molecule?
Its inhibition is -13.7%.

What about the inhibition ([7]; at 0.5 µM) of the same molecule?
The inhibition was -11.7% (inactive).

And the inhibition [7, 19]?
Its inhibition is -14.3%.

What about the inhibition [7, 22] of the same molecule?
Its inhibition is 23.3%.

What about the inhibition [7, 23] of the same molecule?
The inhibition was 27.3%.

And the inhibition ([8]; at 0.5 µM)?
The inhibition was 4.31% (inactive).

And the inhibition ([8]; measured here: with BGB IC20, at 0.5 µM)?
The inhibition was -11.6%.

And the inhibition ([8]; measured here: with BGB IC20, at 5 µM)?
The inhibition was 7.32%.

What about the inhibition ([8]; measured here: with cisplatin IC20, at 0.5 µM) of the same molecule?
Its inhibition is -0.499%.

And the inhibition ([8]; measured here: with cisplatin IC20, at 5 µM)?
Its inhibition is 13.2%.

And the inhibition ([8]; single agent, at 5 µM)?
Its inhibition is 18.4%.

And the inhibition ([9]; at 0.5 µM)?
Its inhibition is -5.49% (inactive).

What about the inhibition ([9]; measured here: combination with BGB at IC20, at 0.5 µM) of the same molecule?
Its inhibition is -9.56%.

And the inhibition ([9]; measured here: combination with cisplatin at IC20, at 0.5 µM)?
The inhibition was 4.43%.

And the inhibition ([10]; at 0.5 µM)?
Its inhibition is -4.93% (inactive).

And the inhibition ([10]; measured here: combo with BGB at IC20, at 0.5 µM)?
The inhibition was -2.45%.

And the inhibition ([10]; measured here: combo with cisplatin at IC20, at 0.5 µM)?
Its inhibition is -8.29%.

What about the inhibition ([11]; at 0.5 µM) of the same molecule?
Its inhibition is 5.4% (inactive).

And the inhibition ([11]; measured here: inhibition with BGB combination, at 0.05 µM)?
Its inhibition is 5.3%.

What about the inhibition ([11]; measured here: inhibition with cisplatin combination, at 0.05 µM) of the same molecule?
Its inhibition is -10.2%.

And the inhibition ([12]; at 0.5 µM)?
Its inhibition is 11.7% (inactive).

And the inhibition [12, 22]?
The inhibition was 8.29%.

What about the inhibition [12, 23] of the same molecule?
Its inhibition is 17%.

And the inhibition ([13]; at 0.5 µM)?
The inhibition was -8.14% (inactive).

What about the inhibition ([13]; measured here: BGB combination, at 0.5 µM) of the same molecule?
Its inhibition is -5.6%.

And the inhibition ([13]; measured here: BGB combination, at 5 µM)?
Its inhibition is -2.86%.

And the inhibition ([13]; measured here: cisplatin combination, at 0.5 µM)?
Its inhibition is -19.6%.

And the inhibition ([13]; measured here: cisplatin combination, at 5 µM)?
Its inhibition is 19.7%.

And the inhibition ([14]; BGB combination, concentration series, at 5 µM)?
The inhibition was 13.1%.

What about the inhibition ([14]; at 0.5 µM) of the same molecule?
Its inhibition is 4.57% (inactive).

And the inhibition ([14]; cisplatin combination, concentration series, at 5 µM)?
The inhibition was 15.7%.

What about the inhibition [15] of the same molecule?
The inhibition was -3.17% (inactive).

And the inhibition ([15]; measured here: combo with BGB IC20)?
Its inhibition is -6.58%.

What about the inhibition ([15]; measured here: combo with cisplatin IC20) of the same molecule?
Its inhibition is 5.32%.

And the inhibition ([16]; at 0.5 µM)?
Its inhibition is 3.97% (inactive).

What about the inhibition ([16]; cisplatin combination, at 0.5 µM) of the same molecule?
Its inhibition is 0.756%.

And the inhibition ([16]; cisplatin combination, at 5 µM)?
The inhibition was -27.3%.

And the inhibition ([16]; measured here: BGB IC40 combination 0.05 uM, at 0.05 µM)?
The inhibition was 10.1%.

And the inhibition ([16]; single agent, at 5 µM)?
Its inhibition is 1.06%.

And the inhibition ([17]; at 0.5 µM)?
The inhibition was 12.5% (inactive).

And the inhibition ([17]; cisplatin combo, at 5 µM)?
Its inhibition is 15.7%.

What about the inhibition ([17]; measured here: BGB IC40 combination, at 0.05 µM) of the same molecule?
Its inhibition is -13.6%.

And the inhibition [17, 22]?
Its inhibition is 28.2%.

What about the inhibition ([17]; single agent, at 5 µM) of the same molecule?
The inhibition was -32.4%.

And the inhibition ([18]; at 0.5 µM)?
Its inhibition is -15.5% (inactive).

What about the inhibition [18, 20] of the same molecule?
The inhibition was 6.18%.

And the inhibition [18, 21]?
The inhibition was -26.4%.

What about the inhibition ([18]; single agent, at 0.05 µM) of the same molecule?
The inhibition was -10.2%.

And the inhibition ([18]; single agent, at 5 µM)?
The inhibition was -5.37%.

With `CN1C(C)(C)CCCC1(C)C` as the molecule, how does the luciferase signal [2] read?
The luciferase signal was 68 AU (inactive).
